The panel holds about 83,000 compounds, 20% with a hit somewhere; the sample as a whole holds those more often.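 Percent growth is the endpoint: 0 to 100 indicates growth inhibition (40 means 60% inhibition), 0 means no net growth, and negative values indicate cell death.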 The source made the active and inactive calls. The calls were made as follows: active = growth percent below 10; inactive = the rest.
Experiments:
Assay in all cases: NCI-60 one-dose screen, 48 h (100 = growth as untreated, 0 = no growth, -100 = all killed)
DU-145 prostate = conditions: 10 µM unless noted
K-562 leukemia = conditions: 10 µM unless noted
MALME-3M melanoma = conditions: 10 µM unless noted
MDA-MB-231 breast = conditions: 10 µM unless noted
RXF 393 renal = conditions: 10 µM unless noted
SF-268 CNS = conditions: 10 µM unless noted
SF-295 CNS = conditions: 10 µM unless noted
SF-539 CNS = conditions: 10 µM unless noted
UACC-257 melanoma = conditions: 10 µM
M14 melanoma = conditions: 10 µM unless noted
HCT-15 colon = conditions: 10 µM unless noted
HT29 colon = conditions: 10 µM unless noted
SNB-19 CNS = conditions: 10 µM unless noted
U251 CNS = conditions: 10 µM unless noted
PC-3 prostate = conditions: 10 µM unless noted
SK-MEL-5 melanoma = conditions: 10 µM unless noted
UACC-62 melanoma = conditions: 10 µM unless noted
SK-MEL-28 melanoma = conditions: 10 µM unless noted
LOX IMVI melanoma = conditions: 10 µM unless noted
SNB-75 CNS = conditions: 10 µM unless noted

Measured: growth

O=C(Nc1cccc(Cl)c1)Nc1nc2ccc([N+](=O)[O-])cc2s1
active: K-562 leukemia 4.51% | MALME-3M melanoma -9.22% | MDA-MB-231 breast -9.3% | RXF 393 renal -26.4% | SF-268 CNS 9.76% | SF-295 CNS -68.9% | SF-539 CNS 7.66% | UACC-257 melanoma -15.2% | M14 melanoma 0.118% | HCT-15 colon 1.52% | HT29 colon 4.55% | U251 CNS 5.89% | PC-3 prostate 6.96% | SK-MEL-5 melanoma -75.3% | UACC-62 melanoma -40.2% | SK-MEL-28 melanoma 0.117%
inactive: DU-145 prostate 15.2% | SNB-19 CNS 21.2%

Oc1ccc(CSc2nnc(-c3ccc(Br)cc3)o2)c2cccnc12
inactive: DU-145 prostate 40.2% | K-562 leukemia 15.2% | MALME-3M melanoma 58.5% | MDA-MB-231 breast 51.4% | RXF 393 renal 60.9% | SF-268 CNS 31.3% | SF-295 CNS 11.3% | SF-539 CNS 28.4% | UACC-257 melanoma 29.7% | M14 melanoma 31.5% | HCT-15 colon 10.7% | HT29 colon 111% | SNB-19 CNS 20% | U251 CNS 12.5% | PC-3 prostate 23% | SK-MEL-5 melanoma 12% | UACC-62 melanoma 27.3% | LOX IMVI melanoma 20.3% | SK-MEL-28 melanoma 32.8%

O=C(NNc1nc2cc(F)cc(F)c2n2cccc12)c1ccncn1
inactive: DU-145 prostate 18.7% | MALME-3M melanoma 28.3% | MDA-MB-231 breast 32.2% | RXF 393 renal 18.8% | SF-268 CNS 12.5% | SF-295 CNS 15.1% | HT29 colon 23.8% | SNB-75 CNS 19.3% | SNB-19 CNS 21.9% | PC-3 prostate 33.6% | SK-MEL-28 melanoma 22.9%
active: K-562 leukemia 8.02% | SF-539 CNS 7.47% | UACC-257 melanoma 5.21% | M14 melanoma 4.27% | U251 CNS 9.14% | SK-MEL-5 melanoma -4.3% | UACC-62 melanoma 3.64% | LOX IMVI melanoma 6.37%

Cc1ccc(/C=C/CC(=O)Nc2ccc(C(=O)Nc3ccc(F)cc3N)cc2)cn1
inactive: DU-145 prostate 54.3% | K-562 leukemia 34% | MALME-3M melanoma 41.4% | MDA-MB-231 breast 69.3% | RXF 393 renal 74.5% | SF-268 CNS 60.4% | SF-295 CNS 69.7% | SF-539 CNS 55.9% | UACC-257 melanoma 52.4% | M14 melanoma 56.7% | HT29 colon 36.1% | SNB-75 CNS 74.8% | SNB-19 CNS 73.7% | U251 CNS 61.1% | PC-3 prostate 53% | SK-MEL-5 melanoma 69.3% | UACC-62 melanoma 51.3% | LOX IMVI melanoma 49.3% | SK-MEL-28 melanoma 55.6%

O=S(=O)(Nc1ccc(-c2nc(-c3cccc(O)c3)c(-c3ccnc(Br)c3)[nH]2)cc1)c1ccccc1
active: K-562 leukemia 2.08% | RXF 393 renal -16.3% | SNB-75 CNS 5.4% | PC-3 prostate 9.21% | SK-MEL-5 melanoma -26.4% | LOX IMVI melanoma -25%
inactive: DU-145 prostate 54.6% | MALME-3M melanoma 39.8% | MDA-MB-231 breast 23% | SF-268 CNS 37.1% | SF-295 CNS 10.4% | SF-539 CNS 44.4% | UACC-257 melanoma 44.5% | M14 melanoma 26.1% | HT29 colon 31.8% | SNB-19 CNS 30.2% | U251 CNS 30.3% | UACC-62 melanoma 16.4% | SK-MEL-28 melanoma 33.1%

C#C[C@]1(O)CC[C@H]2[C@@H]3CC=C4c5sc(Nc6cc(Cl)ccn6)nc5CC[C@]4(C)[C@H]3CC[C@@]21C
active: K-562 leukemia 7.33% | MALME-3M melanoma -21.9% | RXF 393 renal -52.8% | SF-295 CNS -68.7% | SF-539 CNS -53.2% | UACC-257 melanoma -35.3% | M14 melanoma -51.8% | SNB-75 CNS -33.2% | SNB-19 CNS -1.08% | PC-3 prostate 7.93% | SK-MEL-5 melanoma -58.9% | UACC-62 melanoma -17% | SK-MEL-28 melanoma -47.3%
inactive: DU-145 prostate 42.5% | MDA-MB-231 breast 32.6% | SF-268 CNS 10.7% | HT29 colon 21.4% | U251 CNS 15.1%

COc1ccc(N2C(=O)c3cc(OC)c(OC)cc3NC2SCc2ccccc2)cc1 (centres undefined)
inactive: DU-145 prostate 110% | K-562 leukemia 88.6% | MALME-3M melanoma 95.2% | MDA-MB-231 breast 91.5% | RXF 393 renal 144% | SF-268 CNS 110% | SF-295 CNS 103% | SF-539 CNS 94.3% | UACC-257 melanoma 105% | HCT-15 colon 96.1% | HT29 colon 116% | SNB-75 CNS 112% | SNB-19 CNS 109% | U251 CNS 108% | PC-3 prostate 102% | SK-MEL-5 melanoma 97% | UACC-62 melanoma 93.8% | LOX IMVI melanoma 94.8% | SK-MEL-28 melanoma 96.9%

CN1CCN(c2nc(-c3cnc4ccccc4n3)cc3ccccc23)CC1
inactive: DU-145 prostate 77.1% | MALME-3M melanoma 69% | MDA-MB-231 breast 71.4% | RXF 393 renal 23.9% | SF-268 CNS 71.1% | SF-295 CNS 89.9% | SF-539 CNS 80.1% | UACC-257 melanoma 91% | HT29 colon 21.3% | SNB-75 CNS 72.7% | SNB-19 CNS 81.1% | U251 CNS 68% | PC-3 prostate 70.8% | LOX IMVI melanoma 20% | SK-MEL-28 melanoma 30.9%
active: K-562 leukemia -52.1% | M14 melanoma -80% | UACC-62 melanoma -7.14%
